Out of some 69,000 compounds screened, about 8,600 (12%) showed an effect of 50% or more. For the sample, strong results were picked, then their nearest neighbours and some compounds at random.

The values below come from ChEMBL document CHEMBL4513216, “Probing the Open Global Health Chemical Diversity Library for Multistage-Active Starting Points for Next-Generation Antimalarials” (ACS Infect Dis, 2020).

The test system of this assay is Plasmodium berghei. Description: Screen against P. berghei liver stage (PbLuc), transformed with Luciferase, at 10uM. The class given is functional, HepG2. To be noted: tested at 10 uM.
With `O=C1CC(c2ccc3c(c2)OCO3)c2snc(C(=O)O)c2N1` (stereo not drawn), the INHIBITION was found to be 15.1%.

For the compound `CCc1nn(-c2cc(Oc3cccc(C)c3)nc(C)n2)c(N)c1C#N`, the INHIBITION worked out at -7.81%.

On to `Cc1nc(N2CCCC2)nc2c1CCN(C(=O)C1CCCCC1)CC2`, for which the INHIBITION was -42.8%.

In the case of `COc1c(CNCCC(=O)NC2CCCCC2)c(C(C)C)nn1C`, the INHIBITION amounted to -7.81%.

Consider `c1cc(CNCc2ccnc(N3CCCCC3)c2)c2c(c1)OCCCO2`, for which the INHIBITION is recorded as 70.1%.

With `CC(C1CCN(Cc2cnn(C)c2C2CC2)CC1)N(C)C` (stereo not drawn), the INHIBITION was found to be 50.7%.

Turning to `Cc1n[nH]c2c1C(c1ccc3c(c1)OCO3)SCC(=O)N2` (stereo not drawn), the INHIBITION stood at 9.32%.

`Cc1ccc(CNC(=O)CN2CCCCC2Cn2cncn2)s1` (stereo not drawn): the INHIBITION is -1.14%.

In the case of `CCOC(=O)N[C@H]1C[C@@H](C(=O)NCc2cccc(Cl)c2)N(C)C1`, the INHIBITION worked out at -0.71%.

For `COc1cccc(S(=O)(=O)CCN2CCn3c(C)nnc3C2)c1`, the INHIBITION was -17%.

Turning to `CN(c1ncnc2sccc12)C1CCCN(c2cccnn2)C1` (stereo not drawn), the INHIBITION amounted to 7.18%.

Turning to `CNc1cc(C2CCCN(C(=O)c3ccc(=O)[nH]n3)C2)ccn1` (stereo not drawn), the INHIBITION was determined as 15.5%.

In the case of `CCN(Cc1noc(C2CC2)n1)C(=O)c1onc2ccccc12`, the INHIBITION was found to be 48.1%.

Consider `Cc1cccc(N2CCc3ncc(CNS(C)(=O)=O)n3CC2)n1`, for which the INHIBITION is given as 22.4%.

Consider `CC(C)c1cc(CN2CCC(N)CC2)on1`, for which the INHIBITION was determined as 41.2%.

Turning to `N#CCCN(CCC#N)C(=O)c1ccc(OCC2CC2)cc1`, the INHIBITION was -77.9%.

For `CC(Cn1ccnc1)NC(=O)N(C)Cc1ccco1` (stereo not drawn), the INHIBITION was 81%.

As to `COCCC(Cc1cccc(Br)c1)C(=O)NCC(N)=O` (stereo not drawn), the INHIBITION stood at 12.3%.

As to `Cc1cc(C)c(CCNC(=O)CN2CCCN(C(N)=O)CC2)c(C)c1`, the INHIBITION came to 66.6%.

For `CC(=O)Nc1nc(CN2CCOC(Cn3cncn3)C2)cs1` (stereo not drawn), the INHIBITION was 11.6%.

Turning to `O=C(CN1CCCC(Cn2cncn2)C1)NCc1ccccc1F` (stereo not drawn), the INHIBITION worked out at 19.4%.

For the compound `CS(=O)(=O)N1CCCC(Cc2cncc(-c3ccccc3C(=O)O)n2)C1` (stereo not drawn), the INHIBITION is -1.85%.

On to `CN(Cc1nccn1C)C1CCCN(Cc2noc(C3CC3)n2)C1` (stereo not drawn), for which the INHIBITION amounted to -25.8%.

On to `CCCc1ccc(S(=O)(=O)NC(=O)CCc2cscn2)cc1`, for which the INHIBITION is recorded as 16.2%.

On to `O=C(Cn1cccnc1=O)NC(Cc1ccsc1)c1ccccn1` (stereo not drawn), for which the INHIBITION was 41.5%.

With `Cc1cnn(CC2CN(c3ncnc4ccccc34)CCO2)c1` (stereo not drawn), the INHIBITION is 64.4%.

`CCCN1CCCN(c2ncccc2C(=O)N2CCCCC2)CC1`: the INHIBITION is recorded as 25.1%.

For `Cc1nc[nH]c1CN1C[C@H]2CC[C@@H](C1)N(C(=O)CCc1cccnc1)C2`, the INHIBITION was determined as 8.38%.

For the compound `c1cc(CN2CCCC2c2noc(C3CC3)n2)on1` (stereo not drawn), the INHIBITION is reported as 37.4%.

Regarding `CNc1nc(CNC(=O)Nc2cccc(C(C)OC)c2)cs1` (stereo not drawn), the INHIBITION came out at 13.957%.

As to `Cc1noc(C)c1CN1CCCC2(CCN(C(=O)N3CCOCC3)C2)C1` (stereo not drawn), the INHIBITION came out at 26%.

On to `O=C(CSC1=NS(=O)(=O)c2cc(F)ccc2N1)Nc1cccc(Cl)c1`, for which the INHIBITION is 16.6%.

`CN1CCC(C)(CNC(=O)c2ccc(SCc3cccnc3)cc2)CC1`: the INHIBITION was found to be 34%.

On to `O=C1NC2(CCCN(C(=O)CCn3cncn3)C2)Oc2ccccc21` (stereo not drawn), for which the INHIBITION is on record as -5.279%.

Take `CC(c1ccco1)N(C(=O)CNc1ccc(C#N)cc1)C1CC1` (stereo not drawn): the INHIBITION was 21.5%.

Consider `Cc1cc(C[C@@H]2COC[C@H]2NCc2ccc(Br)s2)on1`, for which the INHIBITION is listed as 31.8%.

`Cc1ccc(C)c(NC(=O)Nc2c[nH]c(=O)[nH]c2=O)c1`: the INHIBITION worked out at 29.2%.

Consider `Cc1c(C(=O)NCCC2CN(C)CCO2)n(C)c2c(C)cccc12` (stereo not drawn), for which the INHIBITION is 33.4%.

Turning to `O=C(c1cnc(OCC(F)(F)F)c(Cl)c1)N1CCc2ccc(O)cc2C1`, the INHIBITION came to 70.9%.

Turning to `CC(CN1CCOCC1)NC(=O)NCc1ccoc1` (stereo not drawn), the INHIBITION amounted to -7.36%.

On to `CCC(CN1CCCC1)NC(=O)C1(c2cccc(F)c2)CC1` (stereo not drawn), for which the INHIBITION was 53.65%.

Consider `CC(C)CNC(=O)[C@H]1CCS(=O)(=O)[C@@H]2CN(c3ncccn3)C[C@H]12`, for which the INHIBITION was determined as 35.8%.

`COc1ncccc1CNC(=O)c1cnccn1`: the INHIBITION is reported as -12%.

With `Cc1sc2ncc(-c3ccnc(NC4CCN(C)CC4)n3)c(=O)n2c1C`, the INHIBITION amounted to 24.8%.

Consider `Cc1ccc(C(=O)N2CCc3c(COCC4CC4)cncc3C2)o1`, for which the INHIBITION is given as 88.2%.

`O=C(NCCCc1nc(=O)[nH][nH]1)Nc1ccc(Cl)cc1`: the INHIBITION is reported as 23.9%.

Turning to `Cc1nn(COc2cccc(F)c2)c(C)c1NC(=O)C1CC1`, the INHIBITION is 46.6%.

Turning to `CC1(c2ccc(Br)cc2)CC(=O)N(CC(N)=O)C1=O` (stereo not drawn), the INHIBITION is recorded as 51.8%.

`Cc1ncc(CNCC(C)O)c2cc(C(=O)c3ccc(Br)cc3)oc12` (stereo not drawn): the INHIBITION was 50.5%.

For `CCn1ncc2c1CCCC2NCc1ccc(C)s1` (stereo not drawn), the INHIBITION amounted to -21.9%.

As to `O=C(c1cccnc1)N1CCOC(CCCc2ccccc2)C1` (stereo not drawn), the INHIBITION amounted to 60.9%.

On to `Cc1cnc(C(=O)N2Cc3ncn(C)c3C(COCC(C)C)C2)cn1` (stereo not drawn), for which the INHIBITION is 43%.

In the case of `COCCN(C)C[C@@H]1CN(c2cc(C)nc3ccccc23)C[C@@H]1CO`, the INHIBITION is -34.8%.
